# Test results published in PubChem BioAssay.
# Calls of active or inactive are those of the source.
# Tests used:
# [1] = biological target: Albumin (Bos taurus) (UniProt P02769); experiment: compounds binding labelled BSA control protein – biochemical, small-molecule microarray, Alexa647 label, 635/667 nm fluorescence, artefact control for SMM control protein annotation, profiling panel (AID 1118); conditions: BSA-A647 binding, fluorescence 635 nm, higher = more signal;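 also: score merges 667 nm emission intensity and signal-to-noise per printed compound spot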
# Chain of Albumin (Bos taurus) (P02769 whole entry, looked up): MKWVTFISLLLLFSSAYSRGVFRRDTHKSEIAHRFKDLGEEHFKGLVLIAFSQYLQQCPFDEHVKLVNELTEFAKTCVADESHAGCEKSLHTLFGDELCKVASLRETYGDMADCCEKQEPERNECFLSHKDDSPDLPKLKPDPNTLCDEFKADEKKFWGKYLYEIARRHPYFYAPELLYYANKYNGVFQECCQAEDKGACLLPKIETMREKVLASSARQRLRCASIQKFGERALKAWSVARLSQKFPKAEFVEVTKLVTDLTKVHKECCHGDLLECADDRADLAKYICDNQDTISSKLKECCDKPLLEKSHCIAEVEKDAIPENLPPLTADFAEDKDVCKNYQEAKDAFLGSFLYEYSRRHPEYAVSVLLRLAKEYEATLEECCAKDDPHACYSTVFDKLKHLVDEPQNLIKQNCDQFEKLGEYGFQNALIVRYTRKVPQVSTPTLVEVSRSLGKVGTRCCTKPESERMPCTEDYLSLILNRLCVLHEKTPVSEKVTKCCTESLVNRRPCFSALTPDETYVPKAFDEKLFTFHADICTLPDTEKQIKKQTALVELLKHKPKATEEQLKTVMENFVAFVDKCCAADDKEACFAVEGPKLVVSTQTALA
# [2] = probe aXIP binding to arrayed compounds – biochemical, NeuroSMM set, 635/667 nm fluorescence, primary screen (AID 1119); conditions: small-molecule microarray, higher = more signal, called active from +8 up or from −8 down;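 also: probe is the protein aXip251-270 applied at 1 µg/mL to compound-printed slides; binding of probe to printed compounds measured as 667 nm fluorescence plus signal to noise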
# [3] = probe aNOTCH3 binding on compound microarray – biochemical, small-molecule microarray, 635/667 nm fluorescence, primary screen (AID 1120); conditions: higher = more signal;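 also: probe is a biotin-tagged antibody raised against NOTCH3 rather than NOTCH3 protein; score merges spot fluorescence near 667 nm with spot signal to noise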
# [4] = probe aNOTCH2 binding on compound microarray – biochemical, small-molecule microarray, 635/667 nm fluorescence, primary screen (AID 1121); conditions: higher = more signal;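 also: score merges feature fluorescence read at 667 nm with its signal to noise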
# [5] = biological target: Carbonic anhydrase 2 (Homo sapiens) (UniProt P00918); experiment: compounds binding carbonic anhydrase 2 – biochemical, small-molecule microarray, Alexa647-labelled CAII, profiling panel (AID 1122); conditions: CAII-A647 binding fluorescence, higher = more signal
# [6] = COS7 lysate on small-molecule microarray, probe aHis, 635 nm (AID 1123); conditions: COS7 cell lysate, fluorescence, higher = more signal;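 also: z-score combines 667nm fluorescence intensity with signal-to-noise per printed compound spot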
# [7] = probe aLAP1 signal on lysate-treated microarray – cell lysate, small-molecule microarray, COS7 lysate, primary screen (AID 1124); conditions: probe aLAP1, fluorescence, higher = more signal;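 also: lysate comes from COS7 cells expressing LAP1 and is applied at 0.3 µg/mL; score merges spot fluorescence near 667 nm with signal-to-noise over triplicate slides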
# [8] = test system: Sam68 (KHDRBS1); experiment: compounds binding KHDRBS1 protein – biochemical, small-molecule microarray, 635 nm fluorescence, primary screen (AID 1125); conditions: higher = more signal;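 also: score merges 667 nm channel intensity with signal to noise over triplicate slides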
# [9] = test system: Chordin-like protein 2 (CHRDL2); experiment: compounds binding chordin-like 2 – biochemical, small-molecule microarray, 635 nm fluorescence, primary screen (AID 1126); conditions: fluorescence 635 nm, higher = more signal;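 also: printed compound slides probed with Chrdl2 protein at 4 µg/mL for 1 h at 4 C; score merges 667 nm emission intensity with signal to noise over three replicate slides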
# [10] = biological target: Concanavalin-A (Canavalia ensiformis) (UniProt P02866); experiment: compounds binding concanavalin A lectin – biochemical, small-molecule microarray, Alexa647 label, 635 nm, artefact control for SMM control protein annotation, primary screen (AID 1127); conditions: ConA-A647 binding fluorescence, higher = more signal;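 also: z combines 667 nm emission intensity with signal-to-noise across three replicate slides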
# Chain of Concanavalin-A (Canavalia ensiformis) (P02866 whole entry, looked up): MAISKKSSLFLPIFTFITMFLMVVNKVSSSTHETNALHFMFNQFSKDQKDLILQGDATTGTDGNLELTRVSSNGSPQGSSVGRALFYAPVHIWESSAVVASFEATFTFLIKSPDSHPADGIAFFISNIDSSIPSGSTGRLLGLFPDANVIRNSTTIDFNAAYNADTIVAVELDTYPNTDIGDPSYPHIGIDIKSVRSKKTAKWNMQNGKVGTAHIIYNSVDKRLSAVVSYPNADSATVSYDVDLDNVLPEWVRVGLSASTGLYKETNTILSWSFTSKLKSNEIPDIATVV
# [11] = compounds binding Alexa647 anti-His antibody – biochemical, small-molecule microarray, 635 nm fluorescence, artefact control for SMM control protein annotation, primary screen (AID 1128); conditions: higher = more signal;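 also: score merges feature fluorescence with signal-to-noise for each printed compound spot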
# [12] = test system: Human papillomavirus type 1a E7 protein (residues 1-88); experiment: HPV1a E7 small-molecule binders, primary screen, biochemical, small-molecule microarray, residues 1-88, 635 nm (AID 1129); conditions: small-molecule microarray binding, fluorescence 635 nm; higher = more signal
# [13] = biological target: Focal adhesion kinase 1 (Homo sapiens) (UniProt Q05397); experiment: PTK2 protein binding on printed compound slides – biochemical, small-molecule microarray, 635/667 nm fluorescence, BSA, DTT, primary screen (AID 1130); conditions: 635 nm fluorescence, higher = more signal;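 also: composite of spot emission at 667 nm and signal to noise over triplicate slides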
# Chain of Focal adhesion kinase 1 (Homo sapiens) (Q05397 whole entry, looked up): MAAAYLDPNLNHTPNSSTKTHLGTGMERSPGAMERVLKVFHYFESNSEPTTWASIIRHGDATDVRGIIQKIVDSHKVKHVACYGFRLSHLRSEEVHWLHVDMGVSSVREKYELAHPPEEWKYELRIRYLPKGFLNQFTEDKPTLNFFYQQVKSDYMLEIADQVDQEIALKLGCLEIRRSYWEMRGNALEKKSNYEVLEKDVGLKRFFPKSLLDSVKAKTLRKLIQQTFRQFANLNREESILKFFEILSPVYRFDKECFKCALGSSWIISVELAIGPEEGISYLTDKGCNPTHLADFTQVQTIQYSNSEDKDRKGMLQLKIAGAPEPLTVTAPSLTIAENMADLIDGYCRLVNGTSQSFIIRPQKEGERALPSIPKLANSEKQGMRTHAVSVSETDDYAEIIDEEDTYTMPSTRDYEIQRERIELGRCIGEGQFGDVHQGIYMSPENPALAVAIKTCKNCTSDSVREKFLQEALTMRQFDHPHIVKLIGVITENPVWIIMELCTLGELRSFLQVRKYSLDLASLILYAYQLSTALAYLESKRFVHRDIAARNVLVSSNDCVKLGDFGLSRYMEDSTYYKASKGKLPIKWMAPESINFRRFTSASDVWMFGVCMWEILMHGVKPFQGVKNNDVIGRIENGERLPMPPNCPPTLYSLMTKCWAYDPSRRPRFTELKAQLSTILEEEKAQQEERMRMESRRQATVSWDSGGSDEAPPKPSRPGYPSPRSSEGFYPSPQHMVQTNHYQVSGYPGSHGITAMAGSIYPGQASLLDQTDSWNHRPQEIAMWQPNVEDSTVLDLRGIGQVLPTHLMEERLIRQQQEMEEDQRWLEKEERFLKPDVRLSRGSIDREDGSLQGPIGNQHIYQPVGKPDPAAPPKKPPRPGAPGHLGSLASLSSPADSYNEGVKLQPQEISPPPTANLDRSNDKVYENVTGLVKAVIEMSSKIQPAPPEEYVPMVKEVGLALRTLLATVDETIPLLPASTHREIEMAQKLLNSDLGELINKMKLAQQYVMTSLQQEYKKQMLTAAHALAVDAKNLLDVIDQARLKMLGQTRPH
# [14] = test system: Fibrinogen (Alexa647-labelled); experiment: Alexa647-fibrinogen binding to printed small molecules – biochemical, small-molecule microarray, 635/667 nm fluorescence, artefact control for SMM control-protein annotation, profiling panel (AID 1131); conditions: fibrinogen-A647 binding fluorescence, higher = more signal;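 also: z-score merges 667 nm fluorescence with per-spot signal-to-noise over triplicate slides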
# [15] = biological target: Follistatin (Homo sapiens) (UniProt P19883); experiment: FST protein binding to printed compounds – biochemical, small-molecule microarray, 635/667 nm fluorescence, primary screen (AID 1132); conditions: 635 nm fluorescence, higher = more signal
# Chain of Follistatin (Homo sapiens) (P19883 whole entry, looked up): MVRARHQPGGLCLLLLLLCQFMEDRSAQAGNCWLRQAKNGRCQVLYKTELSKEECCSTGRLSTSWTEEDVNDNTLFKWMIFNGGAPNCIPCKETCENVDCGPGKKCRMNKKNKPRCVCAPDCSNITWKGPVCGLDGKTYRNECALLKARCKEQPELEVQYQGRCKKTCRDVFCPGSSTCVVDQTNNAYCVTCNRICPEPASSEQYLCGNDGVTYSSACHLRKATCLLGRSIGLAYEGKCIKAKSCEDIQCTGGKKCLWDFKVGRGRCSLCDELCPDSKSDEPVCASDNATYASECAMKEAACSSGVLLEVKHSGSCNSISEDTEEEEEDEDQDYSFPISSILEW
# [16] = biological target: Fibroblast growth factor 2 (Homo sapiens) (UniProt P09038); experiment: basic fibroblast growth factor binding to printed compounds – biochemical, small-molecule microarray, 635/667 nm fluorescence, primary screen (AID 1133); conditions: FGF2, fluorescence 635/667, higher = more signal
# Chain of Fibroblast growth factor 2 (Homo sapiens) (P09038 whole entry, looked up): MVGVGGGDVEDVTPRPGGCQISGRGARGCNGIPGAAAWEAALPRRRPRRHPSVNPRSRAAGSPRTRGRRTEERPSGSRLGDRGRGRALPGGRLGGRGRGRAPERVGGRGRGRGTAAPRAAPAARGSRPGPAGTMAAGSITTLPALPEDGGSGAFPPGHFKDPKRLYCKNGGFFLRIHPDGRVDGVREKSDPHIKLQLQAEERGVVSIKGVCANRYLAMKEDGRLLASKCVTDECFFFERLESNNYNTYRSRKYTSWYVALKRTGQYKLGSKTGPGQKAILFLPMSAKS
# [17] = JC-1 mitochondrial potential readout, lung cancer cells – cell-based, A549, JC-1 fluorescence, basal, 24 h, 100 nL, profiling panel (AID 1138); conditions: higher = more signal;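 also: A549 lung adenocarcinoma cells under basal conditions with no added stimulus; test concentration not given here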
# [18] = test system: Lefty1; experiment: Lefty1 protein binding to printed compounds – biochemical, small-molecule microarray, 635/667 nm fluorescence, primary screen (AID 1139); conditions: fluorescence 635/667, higher = more signal
# [19] = test system: wheat germ agglutinin (Triticum aestivum), Alexa647-labelled; experiment: Alexa647-WGA lectin binding to printed small molecules – biochemical, small-molecule microarray, 635/667 nm fluorescence, artefact control for SMM control-protein annotation, profiling panel (AID 1140); conditions: WGA-A647 binding, 635 nm fluorescence, higher = more signal;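 also: score merges 667 nm feature emission with signal to noise over triplicate slides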
# [20] = biological target: Luciferin 4-monooxygenase (Photinus pyralis) (UniProt P08659); experiment: inhibition of purified Photinus pyralis luciferase – biochemical, luminescence, purified enzyme, 2006 set, primary screen (AID 1141); conditions: purified firefly luciferase, SteadyGlo luminescence, 30 min; higher = more signal, called active from +8 up or from −8 down;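 also: cell-free assay with purified firefly luciferase at 100 ng per well in PBS; test concentration not given here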
# Chain of Luciferin 4-monooxygenase (Photinus pyralis) (P08659 whole entry, looked up): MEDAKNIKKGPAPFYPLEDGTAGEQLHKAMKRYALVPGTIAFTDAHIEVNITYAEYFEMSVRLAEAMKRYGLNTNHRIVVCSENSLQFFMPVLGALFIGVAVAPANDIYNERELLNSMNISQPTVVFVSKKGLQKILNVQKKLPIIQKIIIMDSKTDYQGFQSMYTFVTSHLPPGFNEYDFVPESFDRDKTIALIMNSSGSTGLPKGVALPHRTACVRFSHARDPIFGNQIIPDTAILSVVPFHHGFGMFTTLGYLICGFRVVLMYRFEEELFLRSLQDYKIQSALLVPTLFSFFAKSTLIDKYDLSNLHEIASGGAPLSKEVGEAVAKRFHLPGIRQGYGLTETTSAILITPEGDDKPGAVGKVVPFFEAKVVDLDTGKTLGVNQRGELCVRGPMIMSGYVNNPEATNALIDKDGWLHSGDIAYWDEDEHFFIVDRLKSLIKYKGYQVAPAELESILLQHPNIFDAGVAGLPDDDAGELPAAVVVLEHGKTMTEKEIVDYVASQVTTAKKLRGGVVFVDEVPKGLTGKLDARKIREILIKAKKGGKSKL
SMILES,composite z-score [1],composite Z-score [2],composite z-score [3],composite z-score [4],composite z-score [5],composite z-score [6],composite z-score [7],composite z-score [8],composite z-score [9],composite z-score [10],composite z-score [11],composite z-score [12],composite z-score [13],composite z-score [14],composite z-score [15],composite z-score [16],z-score [17],composite z-score [18],composite z-score [19],z-score [20]
CC1CC/C=C\[C@H]2OC34C=CCN(C(C)(C)C)C(=O)[C@H]3N(C(C)CO)C(=O)[C@@H]4C2C(=O)O1 (stereo not given in full),-0.92,-0.0245 (inactive),-0.122,-0.13,0.4,-0.187,0.199,-1.47,-0.454,-2.17,-1.63,-2.07,-0.9,-2.02,-0.397,-0.121,0.348,-0.248,-1.61,-0.694 (inactive)
COCC(=C=CC[C@@H](O)c1cccc(OCCO)c1)C[C@@H](O)c1ccccn1,0.254,0.745 (inactive),0.0979,-0.14,0.744,0.486,1.73,0.338,0.188,0.218,-0.252,0.467,-0.32,0.263,0.868,0.392,1.53,1.24,0.0688,-1.16 (inactive)
C=CC1(C(=O)OC)CC=C(C(=O)OC)CC1 (stereo not given),0.714,0.257 (inactive),-0.0077,-0.0661,0.613,0.732,0.872,0.82,0.556,0.339,0.731,0.901,0.286,0.862,0.65,0.653,0.263,0.308,0.184,0.723 (inactive)
O=C1C2C=CC(C(O)c3cc(C(F)(F)F)cc(C(F)(F)F)c3)N(n3cnnc3)C2C(=O)N1Cc1ccccc1 (stereo not given),0.184,-0.0461 (inactive),-0.0391,0.392,0.68,1.58,-0.0088,0.824,-1.04,0.516,0.955,-0.269,-0.176,0.889,-0.192,-0.794,-1.57,-0.264,1.05,1.46 (inactive)
C=CCC(OC(C)=O)[C@@H]1[C@@H](N(Cc2cccc3ccccc23)C(=O)c2ccc(-c3ccccc3)cc2)c2cc(OCCCO)ccc2N1C(=O)c1ccc2ccccc2c1 (stereo not given in full),0.416,-0.732 (inactive),0.116,-0.0533,0.16,0.735,0.169,0.721,-0.0354,-0.0377,-0.165,0.233,0.299,0.66,0.906,-0.0101,0.0927,0.389,0.0002,0.797 (inactive)
O=C1N(Cc2ccccc2)c2ccccc2[C@@H]2OC(c3ccc(OCCCO)cc3)=N[C@]12CCS(=O)(=O)c1ccccc1,0.272,1.29 (inactive),0.147,-0.0079,0.626,2.52,-0.276,0.895,0.0187,1.14,0.218,1.2,0.564,0.92,1.15,0.311,-0.311,0.0829,1.19,-1.45 (inactive)
CCCC=C(CCC)[C@@H](NC(=O)c1cccs1)c1ccc(C(F)(F)F)cc1,0.868,0.23 (inactive),0.224,-0.0027,0.173,0.0705,0.156,1.23,-0.595,0.79,0.51,1.23,-0.201,0.936,0.572,0.0183,0.627,0.735,0.83,-2.34 (inactive)
Cc1ccc(S[C@]2(C(=O)NCCCN(C)C)CC(=O)N(Cc3cc(C(F)(F)F)cc(C(F)(F)F)c3)[C@@H]2c2ccc(CO)cc2)cc1,0.384,0.624 (inactive),-0.149,-0.106,0.874,0.616,0.357,-0.427,-0.869,-0.949,-0.237,-0.817,0.145,-0.603,-0.802,-1.33,0.134,-0.493,0.0796,-0.303 (inactive)
C=CCOC(=O)[C@@H]1[C@H]2C(=O)O[C@H](c3ccccc3)[C@H](c3ccccc3)N2[C@H](c2ccc(OCCOC(=O)[C@H]3C[C@H]4C(=O)N5CCC[C@H]5C(=O)N4[C@H]3c3ccc(O)cc3)cc2)[C@@]12C(=O)Nc1ccc(I)cc12,-1.18,0.76 (inactive),-0.213,0.0701,0.339,1.58,-0.299,1.3,1.09,1.13,2.01,1.19,0.453,0.409,1.39,1.58,-1.6,1.42,0.497,-0.376 (inactive)
C=C(CCCC)/C(=C/C[C@@H](OC(=O)c1ccncc1)c1ccc(OCCO)cc1)c1cc(C(=O)OC)ccc1OC,0.445,-0.367 (inactive),-0.0288,-0.123,0.554,0.517,0.546,1.12,0.0685,0.249,0.551,1.12,0.0056,-0.117,0.641,0.0097,1.21,0.865,0.229,-0.551 (inactive)
